# Measured values taken from PubChem BioAssay (NCATS).
# Results filed as inconclusive are left out. Entries that show only a call come without a potency. Activity calls are given as the source filed them. The call rests on the fitted dose curve; in most records, active means well fitted inhibition curve with a large enough effect; inconclusive means small, poorly fitted or top-dose-only effect; inactive means flat fitted curve, though single readings scatter.
# Test system: Zika virus NS2B-NS3 protease
# Assay: Primary screen GU AMC qHTS for Zika virus inhibitors (AID 1347154); further: nearly all actives have a fitted effect of over 70% in size
# Conditions: Zika NS2B-NS3 unlinked protease, AMC fluorogenic substrate; series mostly up to 54.1 µM
# How it was run: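 Fluorogenic AMC-substrate cleavage by noncovalent NS2B-NS3 protease complex (25 nM, pH 8.0 Tris buffer with Tween 20) followed for 15 minutes at room temperature (~20% conversion). Percent inhibition from ex340/em450 signal change, fitted by 4-parameter Hill equation.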
row,SMILES,Potency
1,Cc1ccc(C(C)(O)c2nc3ccccc3s2)c(C)c1 (centres undefined),inactive
2,CC(=Cc1ccccc1)C=C1SC(=S)N(CC(=O)O)C1=O,inactive
3,O=c1c(-c2ccc(O)cc2)coc2cc(O[C@@H]3O[C@H](CO)[C@H](O)[C@H](O)[C@H]3O)ccc12,inactive
4,CC(C)C[C@H](CC(=O)O)C(=O)N[C@@H](Cc1c[nH]c2ccccc12)C(=O)N[C@@H](C)c1ccccc1,inactive
